High-throughput results as filed in PubChem BioAssay.
This is a sample that favours compounds with a hit; in the whole collection about 19% have one here.
HT1080NT lethal: qHTS for induction of synthetic lethality in tumor cells producing 2HG: qHTS for the HT-1080-NT fibrosarcoma cell line; HT-1080-NT fibrosarcoma viability, CellTiter-Glo ATP luminescence, 48 h; Potency, µM (titrated, usually from 46.1 µM), inactives show at the top dose activity, negative = less viability, most hits filed as cytotoxic; hit rate 1.6% among 360,000; AID 686970, 2013;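 further: NT is the 2HG producing partner of a matched IDH1 knockdown line; potency means the concentration at half of the fitted maximal effect; 0% = DMSO-treated cells and -100% = media-only wells without cells; nearly all actives have a fitted effect of over 55% in size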
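A 48-hour cytotoxicity screen used HT-1080-NT cells plated 2 hours before compound delivery. ATP-based CellTiter-Glo luminescence measured viability, normalized to DMSO and no-cell controls.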
TDP1 cell CPT: qHTS for Inhibitors of human tyrosyl-DNA phosphodiesterase 1 (TDP1): qHTS in cells in presence of CPT; chicken DT40 Tdp1-/-;hTDP1 cells + 20 nM CPT, ATP luminescence, 48 h; Potency, µM (titrated, usually from 46.2 µM), for inactives: top-dose activity change, negative = growth inhibition, usual class: inhibitors; hit rate 12% among 420,000; AID 686979, 2013; further: potency means the concentration at half of the fitted maximal effect; nearly all actives have a fitted effect of over 55% in size
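Cell growth measured by CellTiter-Glo luminescence after a minimum 48 h, 37 C compound exposure with 20 nM CPT in Tdp1-knockout DT40 cells stably expressing hTDP1, seeded 400/well; qHTS titration format.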
IL-1B inflam inh: qHTS for Inhibitors of Inflammasome Signaling: IL-1-beta AlphaLISA Primary Screen; THP-1 LPS/ATP IL-1B secretion, AlphaLISA, 16 h; active compounds read low; activity change, % at 57.5 µM; hit rate 4.7% among 360,000; in the data active means activity change below about -50%; inconclusive means mostly about -30% to -49%
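Secreted IL-1B measured by AlphaLISA bead assay after 16 h compound exposure of THP-1 cells; compounds (final up to 57.5 uM) added 1 h before LPS (250 ng/mL) and ATP (1.25 mM) stimulation; lower signal means less secretion.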
HT1080 IDH1KD tx: qHTS for induction of synthetic lethality in tumor cells producing 2HG: qHTS for the HT-1080-IDH1KD cell line. HT-1080 IDH1 knockdown viability, ATP luminescence, 48 h. Potency, µM (series often up to 46.1 µM), for the others: at the highest dose activity, negative = toxicity, actives largely listed as cytotoxic. hit rate 2% among 360,000. AID 686971, 2013;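 further: potency means the concentration at half of the fitted maximal effect; 0% = DMSO wells and -100% = cell-free medium wells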
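CellTiter-Glo luminescence after 48 h compound exposure at 37 degrees C of IDH1-knockdown HT-1080 cells in 5% FBS RPMI. %Activity scaled between DMSO wells and cell-free media wells, with curves fitted and assigned curve classes.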
TDP1 cell noCPT: qHTS for Inhibitors of human tyrosyl-DNA phosphodiesterase 1 (TDP1): qHTS in cells in absence of CPT; Potency, µM (titrated, usually from 46.2 µM), for inactives: at the highest dose activity change, negative = growth inhibition, most hits filed as inhibitors; DT40 Tdp1-/- hTDP1 cells, no CPT, ATP luminescence, 48 h; hit rate 15% among 420,000; further: potency means the concentration at half of the fitted maximal effect; nearly all actives have a fitted effect of over 55% in size
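Camptothecin absent (DMSO only). Human TDP1-complemented DT40 knockout cells, 400 cells/well, 37 °C for minimum 48 hr; ATP measured via CellTiter-Glo, 30 min dark incubation, luminescence.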
ELG1 DNA repair: qHTS screen for small molecules that inhibit ELG1-dependent DNA repair in human embryonic kidney (HEK293T) cells expressing luciferase-tagged ELG1; HEK293T ELG1-luciferase reporter, luminescence, 16 h; DNA damage induced by 5-fluorouridine; Potency, µM (series often up to 46.1 µM), without a hit: at the top dose activity change, negative = inhibition, usual class: inhibitors; hit rate 2.3% among 330,000; AID 504467, 2011; further: potency means the concentration at half of the fitted maximal effect; nearly all actives have a fitted effect of over 55% in size
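Luminescence from the luciferase reporter, measured 30 min after ONE-Glo reagent at room temperature, was the read-out. Beforehand, 2,000 cells per well were exposed for 16 hr at 37 °C to 5-fluorouridine together with compound or vehicle.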
Numbers without * were called inactive; i = inactive; ? = inconclusive; . = not tested or not shown; [ ] = dose if it differs, or a comment. Unless noted, the call rests on the fitted dose curve; in most records, active means well fitted curve in the direction sought with a large enough effect; inconclusive means small, poorly fitted or top-dose-only effect, or another doubt; inactive means no such curve, though single readings can be large; an effect the other way counts as inactive or inconclusive. Unless noted, on the % scale 0 is the no-effect control and ±100 the full control effect.

SMILES	HT1080NT lethal	TDP1 cell CPT	IL-1B inflam inh	HT1080 IDH1KD tx	TDP1 cell noCPT	ELG1 DNA repair
CCCC(=O)Nc1ccc(NC(=O)c2ccccc2F)cn1	3.5%	-17.2%	-61.1*	2.0%	-3.7%	?
O=C1COc2ccc(-c3cc(-c4ccccc4)c4c(n3)-c3cc(Cl)ccc3OC4)cc2N1	.	3.26µM*	.	.	1.16µM*	.
COc1ccc(OCCCC(=O)Nc2cc(S(=O)(=O)N3CCCCC3)ccc2C)cc1	-21.6%	20.6µM*	-7.1	-27.7%	?	?
CCCCCC(=O)N1C[C@H](n2cc(COC(=O)c3ccccc3)nn2)[C@@H](O)C[C@@H]1c1ccc(Cl)cc1	?	?	-1.1	?	16.4µM*	.
COc1ccc(C(N)=O)c(OCC(=O)Nc2cc(C)on2)c1	7.8%	14.8%	11.5	0.0%	-14.2%	19.2%
COc1cccc(CNC(=O)CSc2nc3ccccc3nc2Cc2ccc(C)cc2)c1OC	.	0.2%	.	.	-2.6%	.
CCOC(=O)c1c(S(=O)(=O)N2CCC(C(=O)Nc3ccc(F)cc3F)CC2)c(C)n(C)c1C	.	-17.1%	.	.	-3.2%	.
O=C(N/N=C1\C/C(=N\NC(=O)c2ccncc2)c2ccccc21)c1ccncc1	-0.1%	?	27.6	-6.4%	?	0.0%
COc1ccc(CNC(=O)C2CCN(S(=O)(=O)c3cccc4nsnc34)CC2)cc1	-1.0%	-15.4%	-6.6	0.2%	?	-7.9%
Cc1ccc(S(=O)(=O)N2CCOCC2)cc1NC(=O)COC(=O)Cc1ccccc1	3.2%	6.9%	-2.9	8.8%	-18.3%	13.1%
CCCCn1nc(C(=O)N[C@@H](CCSC)c2nc3ccccc3[nH]2)c2ccccc2c1=O	?	25.9µM*	-21.1	?	?	.
COC(=O)c1ccccc1NS(=O)(=O)c1cc2c(cc1C)N(C)CCO2	.	-16.2%	.	.	?	.
O=C(COC(=O)C12CC3CC(CC(Br)(C3)C1)C2)Nc1cccnc1Cl	0.6%	?	-5.5	12.9%	0.6%	-23.1%
Cc1ccc(NC(=O)c2cc(N3C(=O)C=CC3=O)ccc2N2CCOCC2)cc1Cl	-3.4%	4.11µM*	-57.4*	16.4µM*	3.66µM*	12.1%
COC(=O)CC(=O)CSc1nc(C)cc(C)c1C#N	-9.9%	29.1µM*	39.9	-4.2%	?	5.2%
CC(=O)c1ccc(N2CCN(C(=O)COc3ccc(F)cc3)CC2)c(F)c1	-4.6%	?	-15.7	-5.6%	16.4µM*	?
C=CCOc1c(Cl)cc(C(=S)N2CCCC2)cc1OCC	?	5.8µM*	2.2	9.2µM*	7.31µM*	11.0%
C/C(=N\N=C(N)N)c1ccc(C)c(C)c1	-23.3%	18.4µM*	?	-27.9%	?	-23.8%
Cc1oc2ccc(O)c(CN3CCOCC3)c2c1C(=O)Nc1ccccc1	.	-14.6%	.	.	-3.8%	.
COc1cccc(C2c3c(-c4ccccc4O)n[nH]c3C(=O)N2CCc2ccc(OC)c(OC)c2)c1 (stereo not given)	.	14.6µM*	.	.	18.4µM*	.
O=C(c1ccc([N+](=O)[O-])cc1)N1CCSC1c1ccc(Br)cc1 (stereo not given)	-14.6%	?	-6.3	0.9%	18.4µM*	-2.5%
Cc1ccc2nc(Nc3ccc(C)c(F)c3)c3nncn3c2c1	.	18.4µM*	.	.	14.6µM*	.
COc1ccc(CCNC(=O)CSc2nc3ccsc3c(=O)n2CC2CCC(C(=O)O)CC2)cc1OC (stereo not given)	0.2%	-1.5%	32.7	-0.9%	7.8%	-0.1%
CC(C)CC1C(=O)N(Cc2cn(CCC3OCCCO3)nn2)CCS(=O)(=O)N1Cc1ccc(-c2ccc(F)cc2)cc1 (stereo not given)	-12.0%	?	2.1	-4.9%	?	.
Cc1ccc(NC(=O)C2CCCN2S(=O)(=O)c2cccc3nsnc23)c(Br)c1 (stereo not given)	.	?	.	.	20.6µM*	.
SMILES	HT1080NT lethal	TDP1 cell CPT	IL-1B inflam inh	HT1080 IDH1KD tx	TDP1 cell noCPT	ELG1 DNA repair
Cc1ccc(NNC(=O)c2cc(C)on2)c(C)c1	?	7.7%	2.8	8.2µM*	-20.9%	?
O=C(Nc1ccncc1)c1c(F)c(F)c(F)c(F)c1F	-9.1%	-10.1%	-95.7*	-23.0%	-29.3%	-2.7%
Cc1ccc(N2C(=O)C3C4CC(=O)C(c5ccccc54)C3C2=O)cc1C (stereo not given)	-4.4%	-20.2%	i	-1.5%	?	-8.5%
C=C1C(=O)[C@@]23[C@H](O)C[C@@H]4C(C)(C)CC[C@H](O)[C@]4(C)[C@@H]2C[C@H](O)[C@@H]1[C@H]3O	-29.1%	3.26µM*	?	?	?	16.4µM*
O=C(O)c1cccc(NS(=O)(=O)c2ccc(C3CCCCC3)cc2)c1	1.2%	0.8%	-23.1	-11.1%	0.2%	0.9%
COc1ccc(C)cc1NC(=O)C(=O)c1cn(CC(=O)N2CCCC2)c2ccccc12	-3.2%	?	-0.2	2.5%	18.4µM*	?
COc1ccccc1NS(=O)(=O)c1cc([N+](=O)[O-])ccc1N/N=C/c1c[nH]c2ccccc12	?	?	-80.5*	?	?	?
O=C(Nc1cccc(Cl)c1)N1CCOCC1	-1.9%	-9.3%	-29.0	-2.2%	26.4%	?
COc1ccc(C(=O)NCCN2Cc3ccccc3OC(c3ccsc3)C2)c(OC)n1 (stereo not given)	.	-13.1%[9.04 µM]	.	.	-16.0%	.
CCOc1ccc(-n2c(C)c(C(C)=O)c3cc(OC(C)=O)ccc32)cc1	5.6%	?	-19.5	2.4%	?	6.51µM*
Cc1ccccc1N1CC(C(=O)N2CCCCCC2)CC1=O (stereo not given)	9.7%	-7.1%	14.5	2.5%	-18.9%	23.0%
O=C1NN(c2cccc(Br)c2)C(=O)/C1=C\c1ccc(N2CCOCC2)cc1	-0.4%	-5.3%	-3.2	4.2%	3.1%	6.7%
